# Assay outcomes from PubChem.
# SMARCA2 act: SMARCA2 (BRM) function activators, primary screen, cell-based, luminescence, high throughput. MG213 cells, MMTV-luciferase reporter, dexamethasone, overnight. activation, % at 9.1 µM. hit rate 1% among 370,000; in the data active = activation above about 7.8%;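 also: 0% = vehicle wells and 100% = reference activator wells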
# Wnt bcat act: Wnt/beta-catenin pathway activators, primary screen, cell-based, plate reader, single point; Wnt/beta-catenin reporter cell assay, activator; activation, % at 9.35 µM; hit rate 1.2% among 300,000; AID 743398, 2014; in the data active = activation above about 30%, passing the limit was not always enough;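 also: 0% = neutral control wells and 100% = positive control wells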
# esBAF inh: Bmi1 luciferase reporter increase in mESCs, primary screen, esBAF inhibitor project, mouse ES cells, Bmi1 luciferase knock-in, single point; 24 h; 100% = twice the neutral-well signal; reporter increase, % at 12.5 µM; hit rate 2% among 350,000; AID 602393, 2012; in the data active = activation above about 40%;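 also: 0% = median of the plate's neutral control wells and 100% = double that signal; a rise in the Bmi1 reporter signal indicates esBAF inhibition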
# HSF1 activator: HSF-1 activators, primary screen, NIH3T3-HGL cells, MG132 stress, luminescence, single point; hit rate 1.7% among 300,000; NIH3T3-HGL HSF-1 luciferase reporter, 8 h; 100% = twice DMSO control signal; activation, % at 9 µM;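 active = mean replicate activation of at least 50% with a set share of replicates each reaching 50%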;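 also: 0% = median of the neutral control wells and 100% = twice that signal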
# HSF1 inhib: HSF1 inhibitors in luciferase reporter cells, primary screen, cell-based, NIH3T3, luminescence. activity change, negative = inhibition, % at 7.5 µM (by protocol). NIH3T3-HGL HSE-luciferase, MG132-induced, luminescence 8 h; stronger effect = lower value. hit rate 0.77% among 300,000. AID 2098, 2009;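 active = more than half of replicate wells show activity change below -50%, luminescence cut by over half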;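 also: luciferase reports HSF-1 transcriptional activity via heat shock element; 0% = median of DMSO wells and -100% = zero luminescence signal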
# MITF TRPM1 HTS: activators of MITF-driven TRPM1 promoter reporter, primary screen, cell-based, SK-MEL-5, luciferase, single point | activation, % at 12.5 µM | SK-MEL-5 TRPM1-promoter luciferase, 24 h; % of positive control, neutral wells = 0 | hit rate 0.75% among 300,000;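 active = mean activation of at least 80% with every replicate also reaching 80%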;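 also: 0% = neutral control wells and 100% = parthenolide positive control wells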
# Active calls of the source: *; / = not tested or not shown. Most compounds without a hit are left out; they make up all but 4.3% or so of the library.
SMILES,SMARCA2 act,Wnt bcat act,esBAF inh,HSF1 activator,HSF1 inhib,MITF TRPM1 HTS
CN(C(=O)CSc1ncnc2sccc12)C1CCS(=O)(=O)C1 (stereo not given),-2.9,-1.7,-1.0,/,/,-3.8
CCCNC(=O)[C@H]1[C@H](CO)[C@H]2Cn3c(ccc(-c4cccc(F)c4)c3=O)[C@H]2N1C(=O)CC,/,/,-1.8,/,/,/
Cc1ccc(Oc2ccc(/C=N/O)cn2)cc1,2.8,5.3,48.0*,11.0,8.4,/
CCOC(=O)COc1ccccc1/C=C\[N+](=O)[O-],/,/,/,-65.5,-61.3*,-97.9
O=C(OCn1ncc(Cl)c(Cl)c1=O)c1ccc(F)cc1,/,/,/,-94.5,-93.6*,/
CC(C)Oc1cccc(OCCN2C(=O)c3ccccc3C2=O)c1,0.9,0.7,/,11.7,8.3,40.0
COCC(=O)Nc1sc2c(c1C(=O)OC)CCC(C)C2 (stereo not given),-1.8,/,1.4,6.7,-5.0,/
Cc1ccc(C(=O)O/N=C(\N)c2ccc(Br)cc2)cc1C,3.2,/,53.1*,4.9,-5.9,54.5
